According to PubChem BioAssay AID1159580 (chemical genetic matrix, 2015):
About 2,000 (36%) of roughly 5,500 compounds were called active. Not shown: some 18% with an inconclusive outcome. Rule as the data show it: active = normalized growth mostly below about 0.91 (no sharp cut-off); inconclusive = no clear call, values can overlap the other calls; inactive = mostly above about 0.92. The list shows a part of the results.

Assay: chemical genetic growth profiling, strain panel (AID 1159580);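 also: tested at 20 µM; growth read once vehicle control cultures reached saturation at 30 °C; 1 = growth at the plate median or of vehicle wells; lower values mean less growth of the strain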
Settings: growth OD
[1] = S. cerevisiae deletion strains, locus YAL013W, strain DEP1, stronger effect = lower value
[2] = S. cerevisiae deletion strains, locus YBR229C, strain ROT2, stronger effect = lower value
[3] = S. cerevisiae deletion strains, locus YCL061C, strain MRC1, stronger effect = lower value
[4] = S. cerevisiae deletion strains, locus YDL101C, strain DUN1, stronger effect = lower value
[5] = S. cerevisiae deletion strains, locus YDR150W, strain NUM1, stronger effect = lower value
[6] = S. cerevisiae deletion strains, locus YEL061C, strain CIN8, stronger effect = lower value
[7] = S. cerevisiae deletion strains, locus YGR078C, strain PAC10, stronger effect = lower value
[8] = S. cerevisiae deletion strains, locus YHR030C, strain SLT2, stronger effect = lower value
[9] = S. cerevisiae deletion strains, locus YHR087W, strain rtc3, stronger effect = lower value
[10] = S. cerevisiae deletion strains, locus YJL187C, strain SWE1, stronger effect = lower value
[11] = S. cerevisiae deletion strains, locus YJR043C, strain POL32, stronger effect = lower value
[12] = S. cerevisiae deletion strains, locus YJR075W, strain HOC1, stronger effect = lower value
[13] = S. cerevisiae deletion strains, locus YLR039C, strain RIC1, stronger effect = lower value
[14] = S. cerevisiae deletion strains, locus YLR058C, strain SHM2 (second series), stronger effect = lower value
[15] = S. cerevisiae deletion strains, locus YLR085C, strain ARP6, stronger effect = lower value
[16] = S. cerevisiae deletion strains, locus YLR262C, strain YPT6, stronger effect = lower value
[17] = S. cerevisiae deletion strains, locus YML094W, strain GIM5, stronger effect = lower value
[18] = S. cerevisiae deletion strains, locus YMR219W, strain ESC1, stronger effect = lower value
[19] = S. cerevisiae deletion strains, locus YMR263W, strain SAP30, stronger effect = lower value
[20] = S. cerevisiae deletion strains, locus YNL153C, strain GIM3, stronger effect = lower value
[21] = S. cerevisiae deletion strains, locus YNL298W, strain CLA4 (second series), stronger effect = lower value
[22] = S. cerevisiae deletion strains, locus YNL322C, strain KRE1, stronger effect = lower value
[23] = S. cerevisiae deletion strains, locus YNR030W, strain Alg12, stronger effect = lower value
[24] = S. cerevisiae deletion strains, locus YPL055C, strain LGE1, stronger effect = lower value
[25] = S. cerevisiae deletion strains, locus YPL241C, strain CIN2, stronger effect = lower value
[26] = S. cerevisiae deletion strains, locus YPR135W, strain CTF4, stronger effect = lower value
[27] = S. cerevisiae deletion strains, locus YDL134C, strain PPH21, stronger effect = lower value
[28] = S. cerevisiae deletion strains, locus YKL190W, strain CNB1, stronger effect = lower value
[29] = S. cerevisiae strains, strain wild type, stronger effect = lower value

Measured: normalized growth

FC(F)(F)c1cc(-n2c(CCc3nc(-c4ccc(Cl)cc4)no3)n[nH]c2=S)cc(C(F)(F)F)c1
inactive: [1] 0.996 | [2] 0.991 | [3] 0.985 | [4] 0.946 | [5] 0.867 | [6] 1.04 | [7] 0.963 | S. cerevisiae deletion strains, locus YGR229C, strain SMI1, stronger effect = lower value 0.991 | [8] 0.993 | [9] 1.03 | [10] 1.01 | [11] 0.978 | [12] 0.978 | [13] 1.05 | [14] 1.01 | [15] 0.97 | [16] 1.02 | [17] 1.03 | [18] 0.994 | [19] 0.957 | [20] 0.95 | [21] 0.981 | [22] 0.989 | [23] 0.975 | S. cerevisiae deletion strains, locus YOL006C, strain TOP1, stronger effect = lower value 0.994 | [24] 0.994 | [25] 0.965 | [26] 0.879

O=C(NCc1nc(-c2ccc(C(F)(F)F)cc2)no1)Nc1ccc(F)cc1F
active: [27] 0.857
inactive: [1] 1.01 | [2] 0.987 | [4] 0.975 | [5] 1.03 | [6] 0.996 | [7] 0.996 | [8] 1.07 | [9] 0.973 | [10] 0.997 | [11] 1 | [12] 0.967 | [28] 1.01 | [13] 0.981 | [14] 1.01 | [15] 1.04 | [16] 1.02 | [17] 0.968 | [18] 1 | S. cerevisiae deletion strains, locus YMR307W, strain GAS1, stronger effect = lower value 0.894 | [20] 0.987 | [21] 1.03 | [22] 1.02 | [23] 0.988 | [24] 0.846 | [25] 0.966 | [26] 1.01 | [29] 1.02

O=C(O)CC(CC(=O)Nc1ccc(I)cc1F)c1ccc(C(F)(F)F)cc1 (stereo not given)
inactive: [1] 0.99 | [2] 0.99 | [3] 0.978 | [4] 0.985 | [27] 0.981 | [5] 0.972 | [6] 1 | [7] 1 | [8] 1 | [9] 0.981 | [11] 1 | [12] 0.943 | [28] 1.01 | [13] 1.02 | [14] 0.975 | [15] 1 | [16] 1.02 | [17] 0.989 | [18] 0.984 | [19] 0.969 | S. cerevisiae deletion strains, locus YNL128W, strain TEP1, stronger effect = lower value 0.995 | [20] 1.01 | [21] 1.05 | [22] 0.973 | [23] 0.927 | [24] 0.968 | [25] 0.986 | [26] 1.03 | [29] 1
